The text below walks through data of PubChem BioAssay AID1117300 (National Center for Advancing Translational Sciences (NCATS), 2015).

Activity calls are given as the source filed them. The call rests on the fitted dose curve.

For this assay the following is noted: Ebola virus entry assay, ratio channel readout.
`COc1cccc2c1C(=O)c1c(O)c3c(c(O)c1C2=O)C[C@@](O)(C(C)=O)C[C@H]3O[C@H]1C[C@H](N)[C@H](O)[C@H](C)O1`: the AC50 (commonly the concentration at which the activity in the assay is half-maximal) is 2.73 µM (active).

As for `CCC1=C[C@@H]2CN(C1)Cc1c([nH]c3ccccc13)[C@@](C(=O)OC)(c1cc3c(cc1OC)N(C)[C@H]1[C@@](O)(C(=O)OC)[C@H](OC(C)=O)[C@]4(CC)C=CCN5CC[C@]31[C@@H]54)C2`, the concentration at half-maximal activity (AC50) is 0.0863 µM (active).

Consider `CCCSc1ccc2nc(NC(=O)OC)[nH]c2c1`, for which the outcome was inactive.

In the case of `COC1=CC(=O)C[C@@H](C)[C@]12Oc1c(Cl)c(OC)cc(OC)c1C2=O`, the outcome was inactive.

As for `CN1CCN(CCCN2c3ccccc3Sc3ccc(C(F)(F)F)cc32)CC1`, the AC50 is 7.69 µM (active).

In the case of `CCCNCC(O)COc1ccccc1C(=O)CCc1ccccc1` (stereo unspecified), the outcome was inactive.

As for `CCN(CC)CCNC(=O)c1c(C)[nH]c(/C=C2\C(=O)Nc3ccc(F)cc32)c1C`, the AC50 was 2.17 µM (active).

For the compound `COC(=O)Nc1nc2ccc(C(=O)c3ccccc3)cc2[nH]1`, the result was inactive.

In the case of `Cc1nnc(C(C)C)n1C1C[C@H]2CC[C@@H](C1)N2CC[C@H](NC(=O)C1CCC(F)(F)CC1)c1ccccc1` (stereo partly specified), the result was inactive.

For the compound `COC(=O)Nc1nc2ccc(C(=O)c3cccs3)cc2[nH]1`, the AC50 is 0.544 µM (active).

On to `CO[C@H]1C[C@@H]2CC[C@@H](C)[C@@](O)(O2)C(=O)C(=O)N2CCCC[C@@H]2C(=O)O[C@H]([C@H](C)C[C@@H]2CC[C@H](OCCO)[C@H](OC)C2)CC(=O)[C@H](C)C=C(C)[C@@H](O)[C@@H](OC)C(=O)[C@H](C)C[C@H](C)C=CC=CC=C1C`, for which the outcome was inactive.
